Rab9 prom act: Rab9 promoter activation; AID 485297; hit rate 2.8% among 320,000; Huh7 Rab9 promoter-luciferase reporter, luminescence, 24 h; Potency, µM (series often up to 9.22 µM), inactives show top-dose activation, negative = inhibition, most hits filed as activators; note: % of control where 0% means no effect; nearly all actives have a fitted effect of over 60% in size
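Rab9 promoter-driven luciferase in stably transfected Huh7 cells; 1500 cells/well rested 2 h, exposed to compound in DMSO for 24 h at 37 °C, 5% CO2. Luminescence read 10 min after adding luciferase reagent at ambient temperature.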
SMN2 splice up: increases expression of the SMN2 splice variant. hit rate 2.8% among 210,000. AID 1458. Potency, µM (titrated, usually from 46.1 µM), for inactives: at the highest dose activity change, positive = activation, actives largely listed as activators. HEK293 SMN2-luciferase splicing reporter, luminescence, 30-36 h; note: % of control where 0% means no effect; nearly all actives have a fitted effect of over 55% in size
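HEK293 cells carry an SMN2 minigene-luciferase reporter in which exon 7 inclusion puts luciferase in frame. Cells were seeded at 2000 cells/well, attached for 10-12 hours, then exposed to compounds for 30-36 hours at 37C before ONE-Glo luminescence.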
ELG1 repair inh: ELG1-dependent DNA repair inhibition; HEK293T ELG1-luciferase reporter, luminescence, 16 h; DNA damage induced by 5-fluorouridine; Potency, µM (series often up to 46.1 µM), without a hit: at the highest dose activity change, negative = inhibition, usual class: inhibitors; hit rate 2.3% among 330,000; AID 504467; note: % is set by controls: 0 for no effect and ±100 for the full control effect; nearly all actives have a fitted effect of over 55% in size
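5-Fluorouridine DNA damage + compound/DMSO, 2,000 cells/well, 16 h, 37 °C/5% CO2. ONE-Glo, 30 min RT, luminescence. Readout = decrease in reporter signal.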
NPC1 promoter act: NPC1 promoter activation; Huh7 NPC1 promoter luciferase reporter, 24 h; hit rate 2.4% among 320,000; Potency, µM (highest dose often 9.22 µM), without a hit: at the highest dose activation, hits mostly activators; note: % of control where 0% means no effect; nearly all actives have a fitted effect of over 60% in size
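Luminescence from an NPC1 promoter-driven luciferase reporter in stably transfected Huh7 cells was measured after 24 h compound treatment at 37 °C, followed by 10 min ambient incubation with luciferase detection reagent.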
ELG1 genotox: genotoxicity induction in ELG1-luciferase HEK293T cells. HEK293T ELG1-luciferase reporter, luminescence, 16 h. Potency, µM (top dose mostly 46 µM), for inactives: at the top dose activity change, positive = activation, actives largely listed as activators. hit rate 1.3% among 330,000. AID 504466; note: % of control where 0% means no effect; nearly all actives have a fitted effect of over 60% in size
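DMSO vehicle served as control against compound-treated ELG1-luciferase HEK293T cells; exposure lasted 16 hr at 37 °C and 5% CO2, followed by ONE-Glo luminescence detection after 30 min.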
FLuc counter: firefly luciferase modulation, counter-screen for miR-21 project; P08659; purified FLuc, Km substrates, luminescence inhibition; Potency, µM (titrated, usually from 57.5 µM), for the others: at the top dose activity change, negative = inhibition, most hits filed as inhibitors; hit rate 6.9% among 360,000; AID 588342;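 note: plate controls were vehicle for no effect and reference inhibitor for full effect; nearly all actives have a fitted effect of over 55% in size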
Target sequence (P08659 whole entry, looked up): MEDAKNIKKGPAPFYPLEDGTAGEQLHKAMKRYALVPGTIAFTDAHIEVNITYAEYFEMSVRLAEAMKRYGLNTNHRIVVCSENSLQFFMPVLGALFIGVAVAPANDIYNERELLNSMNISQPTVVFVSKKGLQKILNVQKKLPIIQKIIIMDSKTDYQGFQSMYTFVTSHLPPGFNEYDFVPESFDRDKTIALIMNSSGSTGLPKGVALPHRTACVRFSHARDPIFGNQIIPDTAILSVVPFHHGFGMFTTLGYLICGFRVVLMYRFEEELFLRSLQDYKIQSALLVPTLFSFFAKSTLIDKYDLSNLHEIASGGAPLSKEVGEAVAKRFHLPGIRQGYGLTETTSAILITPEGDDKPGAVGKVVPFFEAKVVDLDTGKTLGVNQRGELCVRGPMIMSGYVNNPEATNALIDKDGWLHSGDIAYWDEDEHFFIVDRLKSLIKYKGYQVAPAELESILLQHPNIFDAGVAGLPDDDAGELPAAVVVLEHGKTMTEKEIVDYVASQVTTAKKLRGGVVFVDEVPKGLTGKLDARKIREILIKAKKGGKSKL
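Purified P. pyralis luciferase (10nM final) with 10uM D-luciferin and 10uM ATP (Km levels) in 50mM Tris acetate pH 7.5, 10mM Mg acetate, 0.01% Tween-20, 0.05% BSA; qHTS 6-point titration, ~60 µM downward; luminescence read.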
* hit, by the source's call; u = inconclusive; x = no result given; ! = not confirmed by another sample; [ ] = another dose, or the depositor's remark. Most compounds without a hit are left out; they make up all but 9.2% or so of the library. Calls come from the whole dose curve; as a rule, active = well fitted curve in the direction sought with a large enough effect; inconclusive = small, poorly fitted or top-dose-only effect, or another doubt; inactive = no such curve, though single readings can be large; an effect the other way counts as inactive or inconclusive. Potency is the fitted concentration of half-maximal effect.

SMILES | Rab9 prom act | SMN2 splice up | ELG1 repair inh | NPC1 promoter act | ELG1 genotox | FLuc counter
COc1cc(O)oc1C=Nc1ccccc1 | 14% | -7% | 4% | 4% | 1% | -10%
Cc1ccc(CNc2ccc(N3CCOCC3)cc2)cc1 | 2.8µM* | x | u | 4µM* | u | 8.5µM*
COc1cc2c(cc1OC)C(c1cc3ccccc3oc1=O)=NC(C)(C)C2 | -2% | -82% | u | -3% | -6% | 3%
CC(=O)Nc1ccc(C(=O)COC(=O)C2CCCCC2)c(F)c1 | 2% | x | u | 2% | 6% | 0.67µM*
CC(C)(C)c1ccc(C(=O)/C(C#N)=C/c2cccs2)cc1 | 5% | x | u | 0% | 2% | 1.2µM*
O=[N+]([O-])c1cccc(-n2nncc2-c2ccccc2)c1 | 7% | x | 0% | -1% | 2% | -1%
O=C(CN1CCOCC1)Nc1ccc([N+](=O)[O-])cc1Br | -5% | -18% | u | -9% | -9% | -2%
Cc1cccc(NC(=O)C2CCN(C(=O)c3ccc(F)cc3)CC2)n1 | -5% | x | 7% | -6% | -4% | 3%
Cc1csc(NC(=O)c2cccnc2)n1 | 2% | x | u | -2% | 9% | -11%
COc1ccc(NC(=O)Cn2c(SCc3cccc(Cl)c3)nc3ccncc32)c(OC)c1OC | x | 6% | x | x | x | u
Cc1ccccc1Cn1nnc(-c2cccc(C(=O)O)c2)n1 | 0.79µM* | 7.9µM* | u | 0.45µM* | 1.6µM* | 4.3µM*
O=C(c1ccc(Cl)c([N+](=O)[O-])c1)N1CCCc2ccccc21 | 2% | x | u | -2% | 16% | 19µM*
CC(=O)N(c1ccccc1)C1CCCC1 | -8% | -16% | 4% | -1% | -1% | 1%
COc1cc(OC)c(NC(=O)c2oc3ccc4c(c3c2C)C(=O)CC(C)(C)O4)cc1Cl | x | x | x | x | x | 5.4µM*
N#Cc1nc(-c2cccc3ccccc23)oc1N1CCCCC1 | u | 8% | 59% | u | 16% | u
O=C(N/N=C/C(Br)=C/c1ccccc1)C1CC1 | 2.8µM* | x | u | 29% | 10% | u
CC1(C)NC(=O)N(CCCCOc2ccc3ccccc3c2Cl)C1=O | 16% | -12% | u | u | u | 21µM*
O=C(Nc1ccccc1C(F)(F)F)c1cc2ccccc2o1 | 2.2µM* | x | u | 2.5µM* | 10µM* | 3.4µM*
O=C1NC(=Nc2ccc(Cl)cc2)/C(=C/c2ccco2)S1 | -2% | u | 7% | -2% | 10% | -13%
O=C(Cc1cccs1)NCc1cccc(CNC(=O)Cc2cccs2)c1 | 0% | 12% | -2% | -2% | 0% | -3%
Cc1cc(C(=O)CSc2ncccn2)c(C)n1-c1cccc(F)c1 | 1.4µM* | u | u | 3.5µM* | 10µM* | 2.4µM*
C=CC[C@@H](CC(=O)N[C@@H](CO)Cc1ccccc1)C(=O)N[C@@H](COC(=O)[C@@H](CC=C)Cc1ccc(F)cc1)Cc1c[nH]c2ccccc12 | x | x | 1% | x | -1% | x
CCOC(=O)NNC(=O)CCn1c2c(c3ccccc31)CCCC2 | 0% | x | 18µM* | 8% | -10% | -9%
CC1(C(=O)OCC(=O)Nc2ccc(S(=O)(=O)N3CCOCC3)cc2)CC1(Cl)Cl (stereo not drawn) | x | x | -14% | x | -3% | x
Cc1nc(/C(=N/O)C(N)=O)cs1 | -1% | x | -1% | -3% | 0% | -1%
SMILES | Rab9 prom act | SMN2 splice up | ELG1 repair inh | NPC1 promoter act | ELG1 genotox | FLuc counter
COc1cc2c(cc1OC)CN(c1nc(CN3CCOCC3)nc3sc4c(c13)CCC(C)C4)CC2 (stereo not drawn) | -1% | 14% | 7.3µM* | 1% | -12% | -1%
O=C(Nc1ccccc1F)Nc1ccccc1N1CCCCC1 | 1% | x | u | 0% | -3% | -6%
COc1cccc(CNC(=O)C2=C(C)C(=O)OC23CCC(C)CC3)c1 (stereo not drawn) | 7% | u | 1% | -4% | -4% | 1%
O=C(O)c1cc(N=Nc2ccc([N+](=O)[O-])cc2)ccc1O | x | 14µM*! | x | x | x | x
N#CCSc1nc2cc(C(=O)N3CCC(C(N)=O)CC3)ccc2c2nc3ccccc3n12 | -3% | -8% | 21µM* | -2% | -6% | -15%
CCOC(=O)c1ccccc1NC(=O)CSc1ncc(CO)n1Cc1ccc(C)cc1 | x | x | x | x | x | -9%
CC1CCc2sc(NC(=S)NC(=O)c3ccccc3)c(C#N)c2C1 (stereo not drawn) | u | u | u | u | 10% | 12µM*
CC1CC(C)CN(S(=O)(=O)c2ccc(C(=O)Nc3nnc(-c4cccs4)o3)cc2)C1 (stereo not drawn) | -18% | -74% | 5.8µM* | -27% | -16% | 0%
COc1cccc(/C=C(\C#N)c2nc3ccc(C)cc3[nH]2)c1 | x | 24% | x | x | x | 3.4µM*
Cc1occc1C(=O)Nc1cc(C(C)(C)C)on1 | 1.6µM* | 14µM* | u | 2.8µM* | 5.2µM* | 6µM*
CCOC1(/N=C(\C)NS(=O)(=O)c2ccc(Cl)cc2)C(C)=CC(=O)C=C1C | 0% | 1% | -7% | -3% | -3% | 1%
Cc1ccc(CC2CC(=O)N(c3nc4ccccc4s3)C2=O)cc1 (stereo not drawn) | -9% | x | 3% | -1% | 0% | 27µM*
CC(=O)c1cc(NC(=O)c2ccc(C)cc2)c(=O)oc1/C=C/N(C)C | 21% | u | u | -1% | 3% | 5.4µM*
O=C(Nc1ccc2nc(-c3ccccc3)[nH]c2c1)c1ccco1 | u | 16µM* | u | u | u | 11µM*
CCCc1nc2ccc(NC(=O)c3ccco3)cc2c(=O)n1Cc1ccccc1Cl | 3% | -9% | 18µM* | -2% | 0% | 8%
CC(C)Cc1nn2c(=O)cc(COC(=O)c3ccc4c(c3)OCO4)nc2s1 | x | x | x | x | x | -9%
Cn1c(=O)c2c([nH]c(=S)n2Cc2ccc(Cl)cc2)n(C)c1=O | 5% | x | -6% | -4% | -4% | u
CCc1ccc(CNC(=O)CCC(=O)n2ncc3cc(C)ccc32)cc1 | 2% | x | 17% | -4% | -1% | 0%
COc1ccc(-n2nnnc2SCC(=O)NC2CCS(=O)(=O)C2)cc1 (stereo not drawn) | x | x | 0% | x | 2% | x
O=C(C1CCN(S(=O)(=O)c2cccnc2)CC1)N1CCN(c2cccc(Cl)c2)CC1 | -25% | -43% | 21µM* | 1% | -12% | 0%
Cn1nc(-c2ccccc2)nc1-c1ccccc1 | u | x | u | u | 12% | 21µM*
C/C(=N\NC(=O)c1cc(-c2cccc(OC(C)C)c2)nc2ccccc12)c1cccnc1 | u | x | -11% | 24% | 3% | 0.6µM*

Bioassay records (PubChem)
